Reference: paper PMC7862700, “An all-to-all approach to the identification of sequence-specific readers for epigenetic DNA modifications on cytosine”

What was measured:
Experiment in all cases: DAPPL (digital affinity profiling via proximity ligation, sequencing); 10 mM Tris-HCl pH 7.5, 50 mM NaCl, 1 mM DTT, 4% glycerol, room temperature, 30 min; GST-TFs on glutathione beads, 16-mer random dsDNA library, 0.1% formaldehyde crosslink after washing; high values mean tight binding
Details in all cases: protein: recombinant; tags: N-terminal GST; dsDNA, one strand shown
[1] = biological target: T1, FLI1 (Homo sapiens, UniProt Q01543 1-452)
T1 sequence: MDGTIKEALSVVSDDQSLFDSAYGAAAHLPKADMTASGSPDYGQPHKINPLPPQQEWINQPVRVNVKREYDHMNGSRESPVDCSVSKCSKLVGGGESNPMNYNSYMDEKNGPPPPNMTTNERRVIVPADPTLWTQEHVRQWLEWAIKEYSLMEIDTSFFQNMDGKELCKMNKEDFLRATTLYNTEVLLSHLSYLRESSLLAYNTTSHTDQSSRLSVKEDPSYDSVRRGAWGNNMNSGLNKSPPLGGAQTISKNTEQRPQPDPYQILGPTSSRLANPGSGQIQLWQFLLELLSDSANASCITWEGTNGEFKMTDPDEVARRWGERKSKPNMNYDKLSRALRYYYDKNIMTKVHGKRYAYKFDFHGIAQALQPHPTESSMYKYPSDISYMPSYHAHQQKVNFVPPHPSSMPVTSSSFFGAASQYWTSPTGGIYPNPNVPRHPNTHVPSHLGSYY
How it was run: (§1)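 GST fusions of human transcription factors were expressed in yeast and captured with glutathione beads. Once given DNA barcodes and pooled alongside a tag-only sample, they were incubated for 30 min at room temperature with 200 nmole of a random double-stranded 16-mer DNA library in Tris/NaCl/DTT/glycerol buffer, then washed, crosslinked (0.1% formaldehyde), proximity-ligated, PCR-amplified and sequenced on an Illumina NextSeq500. The binding signal of each hexamer is its read frequency for a factor divided by its frequency for the tag-only sample.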

[2] = biological target: T2, ELK1 (Homo sapiens, UniProt P19419 1-428)
T2 sequence: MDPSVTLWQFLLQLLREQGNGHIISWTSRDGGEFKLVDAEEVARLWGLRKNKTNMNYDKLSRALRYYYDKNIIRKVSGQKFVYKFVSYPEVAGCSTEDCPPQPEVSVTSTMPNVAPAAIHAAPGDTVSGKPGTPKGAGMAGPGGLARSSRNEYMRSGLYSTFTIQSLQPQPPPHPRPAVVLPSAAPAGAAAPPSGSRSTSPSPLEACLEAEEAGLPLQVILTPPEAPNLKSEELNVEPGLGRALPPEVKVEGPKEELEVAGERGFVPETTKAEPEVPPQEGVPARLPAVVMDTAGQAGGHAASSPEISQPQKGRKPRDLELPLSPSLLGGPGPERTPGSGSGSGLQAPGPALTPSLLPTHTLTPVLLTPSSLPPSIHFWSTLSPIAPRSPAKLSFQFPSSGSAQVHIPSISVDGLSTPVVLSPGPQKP
How it was run: as §1

[3] = biological target: T3, GABPA (Homo sapiens, UniProt Q06546 1-454)
T3 sequence: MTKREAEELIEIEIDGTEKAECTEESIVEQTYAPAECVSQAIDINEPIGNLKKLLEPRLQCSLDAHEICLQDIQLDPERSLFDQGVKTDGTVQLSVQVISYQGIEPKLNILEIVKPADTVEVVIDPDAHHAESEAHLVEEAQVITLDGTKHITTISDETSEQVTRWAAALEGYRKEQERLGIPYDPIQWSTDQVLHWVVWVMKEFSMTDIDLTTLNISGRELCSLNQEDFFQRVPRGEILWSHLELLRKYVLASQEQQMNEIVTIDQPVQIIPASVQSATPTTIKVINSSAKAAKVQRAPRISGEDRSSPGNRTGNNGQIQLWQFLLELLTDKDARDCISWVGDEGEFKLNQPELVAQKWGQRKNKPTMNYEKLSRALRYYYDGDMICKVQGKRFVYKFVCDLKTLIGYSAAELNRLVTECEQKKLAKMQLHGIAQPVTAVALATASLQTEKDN
How it was run: as §1

[4] = biological target: T4, ERG (Homo sapiens, UniProt P11308 1-479)
T4 sequence: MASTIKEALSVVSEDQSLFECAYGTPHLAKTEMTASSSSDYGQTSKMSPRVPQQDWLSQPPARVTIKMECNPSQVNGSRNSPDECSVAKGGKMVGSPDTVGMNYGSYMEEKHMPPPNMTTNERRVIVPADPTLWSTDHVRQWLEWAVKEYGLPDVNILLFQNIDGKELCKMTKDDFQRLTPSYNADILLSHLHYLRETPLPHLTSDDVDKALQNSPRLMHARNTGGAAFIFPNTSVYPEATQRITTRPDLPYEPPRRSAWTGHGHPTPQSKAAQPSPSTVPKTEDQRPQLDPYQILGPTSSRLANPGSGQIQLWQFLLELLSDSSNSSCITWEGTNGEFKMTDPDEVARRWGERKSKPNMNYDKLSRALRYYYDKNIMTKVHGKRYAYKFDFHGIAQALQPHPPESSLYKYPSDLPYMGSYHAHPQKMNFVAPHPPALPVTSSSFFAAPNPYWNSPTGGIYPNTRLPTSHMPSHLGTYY
How it was run: as §1

[5] = biological target: ELF1 (Homo sapiens, UniProt P32519 1-619)
How it was run: as §1

[6] = biological target: T5, EHF (Homo sapiens, UniProt Q9NZC4 1-300)
T5 sequence: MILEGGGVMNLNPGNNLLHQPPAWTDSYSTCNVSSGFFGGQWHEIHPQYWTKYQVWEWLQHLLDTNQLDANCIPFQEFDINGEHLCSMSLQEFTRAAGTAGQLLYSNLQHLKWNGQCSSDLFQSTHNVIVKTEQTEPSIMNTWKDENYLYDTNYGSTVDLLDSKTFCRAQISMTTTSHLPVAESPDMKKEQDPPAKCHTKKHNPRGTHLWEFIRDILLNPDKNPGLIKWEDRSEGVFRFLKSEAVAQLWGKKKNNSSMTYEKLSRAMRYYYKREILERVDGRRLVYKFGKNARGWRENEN
How it was run: as §1

[7] = biological target: SPI1 (Homo sapiens, UniProt P17947 1-270)
How it was run: as §1

[8] = biological target: SPIB (Homo sapiens, UniProt Q01892 1-262)
How it was run: as §1

[9] = biological target: T6, ELK3 (Homo sapiens, UniProt P41970 1-407)
T6 sequence: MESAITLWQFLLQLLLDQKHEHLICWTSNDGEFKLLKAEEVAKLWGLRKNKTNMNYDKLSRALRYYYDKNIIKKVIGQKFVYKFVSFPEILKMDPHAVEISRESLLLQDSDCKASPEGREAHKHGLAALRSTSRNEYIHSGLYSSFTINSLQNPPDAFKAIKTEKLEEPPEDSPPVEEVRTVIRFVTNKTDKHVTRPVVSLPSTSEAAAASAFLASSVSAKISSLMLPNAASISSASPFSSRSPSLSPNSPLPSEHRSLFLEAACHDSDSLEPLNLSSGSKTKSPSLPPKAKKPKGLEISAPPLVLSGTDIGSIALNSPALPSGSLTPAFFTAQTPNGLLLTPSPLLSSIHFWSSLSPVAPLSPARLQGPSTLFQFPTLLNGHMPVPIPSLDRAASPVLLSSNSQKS
How it was run: as §1

Chain of ELF1 (P32519 whole entry): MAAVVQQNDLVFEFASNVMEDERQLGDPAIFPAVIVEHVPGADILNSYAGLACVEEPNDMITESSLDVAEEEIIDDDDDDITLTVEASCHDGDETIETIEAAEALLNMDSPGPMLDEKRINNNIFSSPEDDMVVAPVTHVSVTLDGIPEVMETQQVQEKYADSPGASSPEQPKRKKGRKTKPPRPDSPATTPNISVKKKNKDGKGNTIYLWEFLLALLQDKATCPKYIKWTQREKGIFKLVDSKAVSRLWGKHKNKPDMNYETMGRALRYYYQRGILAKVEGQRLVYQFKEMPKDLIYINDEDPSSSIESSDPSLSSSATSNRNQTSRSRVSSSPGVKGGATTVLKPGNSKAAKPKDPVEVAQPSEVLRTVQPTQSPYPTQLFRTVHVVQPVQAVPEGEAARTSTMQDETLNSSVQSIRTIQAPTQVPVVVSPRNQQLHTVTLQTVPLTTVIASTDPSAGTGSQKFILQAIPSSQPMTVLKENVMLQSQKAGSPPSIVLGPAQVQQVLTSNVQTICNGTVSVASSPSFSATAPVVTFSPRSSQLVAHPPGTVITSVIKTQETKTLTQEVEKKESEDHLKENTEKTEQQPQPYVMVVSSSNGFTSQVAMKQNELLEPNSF
Chain of SPIB (Q01892 whole entry): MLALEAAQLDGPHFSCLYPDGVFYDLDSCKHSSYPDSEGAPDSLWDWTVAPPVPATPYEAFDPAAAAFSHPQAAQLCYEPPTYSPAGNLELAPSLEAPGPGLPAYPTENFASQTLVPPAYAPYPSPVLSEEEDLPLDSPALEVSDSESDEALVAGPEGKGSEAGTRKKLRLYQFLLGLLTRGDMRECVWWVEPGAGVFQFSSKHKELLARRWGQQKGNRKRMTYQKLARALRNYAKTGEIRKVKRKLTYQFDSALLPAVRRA

## GGATCC
[1]
  binding signal: 1.15 fold enrichment (6-mer frequency, TF over GST control)
[2]
  binding signal: 1.13 fold enrichment (6-mer frequency, TF over GST control)
[3]
  binding signal: 1.18 fold enrichment (6-mer frequency, TF over GST control)
[4]
  binding signal: 1.25 fold enrichment (6-mer frequency, TF over GST control)
[5]
  binding signal: 1.18 fold enrichment (6-mer frequency, TF over GST control)
[6]
  binding signal: 1.16 fold enrichment (6-mer frequency, TF over GST control)
[7]
  binding signal: 1.06 fold enrichment (6-mer frequency, TF over GST control)
[8]
  binding signal: 1.24 fold enrichment (6-mer frequency, TF over GST control)
[9]
  binding signal: 1.07 fold enrichment (6-mer frequency, TF over GST control)
